JMJD2A Tudor: qHTS Assay for Inhibitors of JMJD2A-Tudor Domain. AID 504339, 2011. 4.4% of 390,000 active. Lysine-specific demethylase 4A (Homo sapiens), O75164. Potency, µM (doses to about 114 µM), without a hit: at the highest dose activity change, negative = inhibition, hits mostly inhibitors. AlphaScreen JMJD2A-Tudor / H3K4me3 peptide binding; note: % is set by controls: 0 for no effect and ±100 for the full control effect; nearly all actives have a fitted effect of over 50% in size
BAZ2B inh: qHTS Assay for Inhibitors of BAZ2B | Bromodomain adjacent to zinc finger domain protein 2B (Homo sapiens), Q9UIF8 | AlphaScreen BAZ2B-H3K14Ac peptide displacement | Potency, µM (titrated, usually from 114 µM), without a hit: top-dose activity change, negative = inhibition, most hits filed as inhibitors | 4.4% of 360,000 active | AID 504333, 2011; note: % is set by controls: 0 for no effect and ±100 for the full control effect; nearly all actives have a fitted effect of over 60% in size
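Compounds, titrated to a top concentration of 110 uM, were incubated 30 min at room temperature with preformed BAZ2B/acetyl-K14 H3 peptide complex (50 nM each). Proximity signal was measured by AlphaScreen after 20 min with beads.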
Sfp PPTase inh: qHTS Assay for Inhibitors of Bacillus subtilis Sfp phosphopantetheinyl transferase (PPTase); 3.5% of 310,000 active; Biochemical Sfp PPTase activity, qHTS; Potency, µM, inactives show largest response in the series, negative = inhibition, usual class: inhibitors; AID 1490, 2009; 4'-phosphopantetheinyl transferase ffp (Bacillus subtilis), Q9F4F7;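 note: the enzyme is Sfp with the accession as filed and its product quenches rhodamine fluorescence; 0% = enzyme reaction without inhibitor and -100% = no enzyme wells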
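Fluorescence-quenching assay: 15 nM Sfp-PPTase preincubated 15 min at room temperature with compound, then 5 uM rhodamine-CoA and 12.5 uM BHQ-2-labelled YbbR peptide added. Fluorescence (ex 525/em 598 nm) read at start and after 30 min; difference gives rate.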
HP1b chromo inh: HTS for Inhibitors of HP1-beta Chromodomain Interactions with Methylated Histone Tails; Chromobox protein homolog 1 (Homo sapiens), P83916; AlphaScreen HP1-beta / biotin-H3K9me3 peptide binding; AID 540317, 2011; Potency, µM (top dose mostly 114 µM), for the others: top-dose activity change, negative = inhibition, usual class: inhibitors; 0.56% of 390,000 active; note: nearly all actives have a fitted effect of over 70% in size
Target sequence (P83916 whole entry, looked up): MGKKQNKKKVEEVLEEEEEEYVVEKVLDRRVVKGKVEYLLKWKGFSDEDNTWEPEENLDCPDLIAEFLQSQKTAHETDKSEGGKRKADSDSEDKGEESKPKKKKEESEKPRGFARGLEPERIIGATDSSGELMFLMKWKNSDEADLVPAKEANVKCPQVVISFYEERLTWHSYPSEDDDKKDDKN
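HP1-beta protein (50 nM final) preincubated 30 min at room temperature with biotinylated H3(1-18)K9me3 peptide (50 nM) in PBS pH 7.4, 0.01% Tween-20, then compound added for 30 min. AlphaScreen streptavidin donor/nickel chelate acceptor beads (10 ug/mL final), 30 min dark, luminescence read.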
G9a block: qHTS Assay for Inhibitors of Histone Lysine Methyltransferase G9a | Histone-lysine N-methyltransferase EHMT2 (Homo sapiens), Q96KQ7 | G9a H3K9 monomethylation, AlphaScreen, 2 h | Potency, µM (top dose mostly 102 µM), for the others: at the highest dose activity, negative = inhibition, usual class: inhibitors | 8.8% of 350,000 active | AID 504332, 2011; note: % is set by controls: 0 for no effect and ±100 for the full control effect; nearly all actives have a fitted effect of over 75% in size
Target sequence (Q96KQ7 913-1193 limits assumed): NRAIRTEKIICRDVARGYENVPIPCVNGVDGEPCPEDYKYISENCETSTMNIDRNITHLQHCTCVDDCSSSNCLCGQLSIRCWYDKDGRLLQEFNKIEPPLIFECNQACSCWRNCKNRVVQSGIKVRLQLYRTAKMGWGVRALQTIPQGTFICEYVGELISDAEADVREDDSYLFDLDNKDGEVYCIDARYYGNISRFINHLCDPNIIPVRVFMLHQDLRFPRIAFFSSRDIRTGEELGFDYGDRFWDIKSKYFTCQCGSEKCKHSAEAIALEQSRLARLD
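Enzyme 20 nM + cpd, 15 min RT; add b-H3K9 pep 500 nM / SAM 20 uM; 2 h RT; anti-H3K9me1 Ab 0.5 ug/mL + SA donor / anti-rabbit acceptor beads 20 ug/mL each, 10 min; AlphaScreen read.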
L3MBTL1 inh: qHTS Assay for the Inhibitors of L3MBTL1; 0.66% of 230,000 active; Potency, µM (highest dose often 57.1 µM), for the others: top-dose activity, negative = inhibition, actives largely listed as inhibitors; AlphaScreen L3MBTL1–H3K9me1 peptide binding; Lethal(3)malignant brain tumor-like protein 1 (Homo sapiens), Q9Y468; note: % is set by controls: 0 for no effect and ±100 for the full control effect; nearly all actives have a fitted effect of over 60% in size
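AlphaScreen proximity signal between nickel-chelate acceptor and streptavidin donor beads (final 10 ug/mL) reports binding of 50 nM L3MBTL1 to 75 nM biotin-H3 K9me1 peptide; complex incubated with compounds 30 min at room temperature; cefsulodin titration as control.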
* = called active by the depositor; [ ] = dose if it differs, or a comment. Most compounds without a hit are left out; they make up all but 12% or so of the library. Calls come from the whole dose curve; as a rule, active = well fitted curve in the direction sought with a large enough effect; inconclusive = small, poorly fitted or top-dose-only effect, or another doubt; inactive = no such curve, though single readings can be large; an effect the other way counts as inactive or inconclusive. Potency is the fitted concentration of half-maximal effect.

For COCc1[nH]c(=S)[nH]c(=O)c1C the results were JMJD2A Tudor -23.3%, BAZ2B inh -21.4%, Sfp PPTase inh 79.4µM*, HP1b chromo inh 35.7%, G9a block inconclusive and L3MBTL1 inh inconclusive.
For COCC(=O)Nc1ncc(S(=O)(=O)c2ccc([N+](=O)[O-])cc2)s1 the results were JMJD2A Tudor inconclusive, Sfp PPTase inh 7.6%, HP1b chromo inh 7.3%, G9a block 35.5µM* and L3MBTL1 inh 6.1%.
For CC(C)c1ccc(/C=C2\SC(=S)N(CCC(=O)NCCCn3ccnc3)C2=O)cc1 the results were JMJD2A Tudor inconclusive, BAZ2B inh inconclusive, Sfp PPTase inh -1.3% and HP1b chromo inh 2.2%.
Screening O=C(NC1CC(=O)N(c2cccc(F)c2)C1)c1ccc(S(=O)(=O)N2CCCC2)cc1 (stereo unspecified) returned JMJD2A Tudor -11.4%, BAZ2B inh -2.6%, HP1b chromo inh 19.1% and G9a block 9.4%[59 µM].
For Cc1ccc(C(=O)/C=C\NCc2ccccc2)cc1 the results were JMJD2A Tudor -19.4%, BAZ2B inh -5.6%, Sfp PPTase inh 89.1µM*, HP1b chromo inh 24.2%, G9a block -2.5% and L3MBTL1 inh -2.2%.
For COc1ccccc1-c1cc(C(=O)Nc2cc(C)n(Cc3ccc(Cl)cc3)n2)no1 the results were JMJD2A Tudor -1.5%, BAZ2B inh -1.8%, Sfp PPTase inh 39.8µM*, HP1b chromo inh 24.3%, G9a block 16.4%[12.7 µM] and L3MBTL1 inh 1.1%.
CC(=O)NC(=S)Nc1ccccc1N1CCCCC1 was read as JMJD2A Tudor -7.7%, BAZ2B inh -27.5%, Sfp PPTase inh -18.4%, HP1b chromo inh 25.9%[57 µM], G9a block 50.1µM* and L3MBTL1 inh -3.3%.
Screening Nc1nc2c(s1)CCc1ccccc1-2 returned JMJD2A Tudor inconclusive, BAZ2B inh inconclusive, Sfp PPTase inh 79.4µM*, HP1b chromo inh -30.6% and G9a block 10µM*.
For Cc1ccc(/C=C/C(=O)N2CC(C)CC(C)C2)o1 (stereo unspecified) the results were JMJD2A Tudor 50.1µM*, BAZ2B inh -35.0%, Sfp PPTase inh 15.8µM*, HP1b chromo inh inconclusive, G9a block 8.91µM* and L3MBTL1 inh -2.0%.
Screening Cc1cccc(CC(=O)NC2CC(=O)N(c3ccccc3)C2)c1 (stereo unspecified) returned JMJD2A Tudor -18.5%, BAZ2B inh 0.7%, HP1b chromo inh 11.3% and G9a block 8.8%[59 µM].
For Cc1c(C(=O)N2CCOCC2)oc2c1-c1nn(CC(=O)NCc3cccc(Cl)c3)cc1CC2 the results were JMJD2A Tudor inconclusive, BAZ2B inh inconclusive, HP1b chromo inh 10.3% and G9a block -8.7%[59 µM].
Screening COC(=O)c1c(C)nc2ccccc2c1-c1ccccc1 returned JMJD2A Tudor 3.7%, BAZ2B inh 3.6%, Sfp PPTase inh 10.6%, HP1b chromo inh 40.6% and G9a block -1.2%[12.7 µM].
`CCOc1ccc(N2C(=O)CC(Sc3nnnn3-c3ccccc3)C2=O)cc1` (stereo unspecified) gave JMJD2A Tudor 5.4%, BAZ2B inh -22.7%, Sfp PPTase inh 15.8µM*, HP1b chromo inh 52.2%, G9a block 10µM* and L3MBTL1 inh 4.0%.
Screening CO/N=C(/C(=O)N[C@@H]1C(=O)N2C(C(=O)O)=C(C[n+]3ccc(N)n3CCO)CS[C@H]12)c1csc(N)n1 returned Sfp PPTase inh inconclusive and G9a block -0.3%[12.7 µM].
